Hits are enriched below; roughly 7.3% of the tested compounds scored in any of these assays.
VACV Venus inh: vaccinia inhibition (Venus reporter) | Vaccinia virus Venus reporter expression, fluorescence | Potency, µM (highest dose often 36.5 µM), without a hit: at the top dose activity change, negative = inhibition, actives largely listed as inhibitors | 0.46% of 330,000 active; calls by dose curve; tested in A549 cells; also: potency is read from the fitted curve at half-maximal effect; nearly all actives have a fitted effect of over 30% in size
HCV inhibitor: inhibitors of hepatitis C virus infection | Huh7.5.1 HCVcc-Cre infection, luciferase reporter, 44 h | Potency, µM (series often up to 41.8 µM), inactives show at the highest dose activity change, negative = inhibition, actives largely listed as inhibitors | 3.4% of 340,000 active; active = well fitted inhibition curve with a large enough effect; inconclusive = small, poorly fitted or top-dose-only effect, or another doubt; inactive = no such curve, though single readings can be large or run the other way; also: potency is read from the fitted curve at half-maximal effect
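Compounds are dispensed onto cells plated 4 h earlier at 1,000 per well, with HCVcc-Cre virus (about 0.5 moi) added next. Following 44 h of culture, luminescent signal is measured for 15 sec after 15 min with substrate at room temperature.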
Vaccinia mCherry: vaccinia inhibition (mCherry reporter). Vaccinia virus mCherry reporter infection, fluorescence. Potency, µM (top dose mostly 36.5 µM), without a hit: at the highest dose activity change, negative = inhibition, most hits filed as inhibitors. 0.63% of 310,000 active. AID 720579; calls by dose curve; tested in A549 cells; also: potency is read from the fitted curve at half-maximal effect; nearly all actives have a fitted effect of over 35% in size
FMDV inh: foot and mouth disease virus antiviral activity; AID 1159524; 1.2% of 410,000 active; Potency, µM (highest dose often 57.9 µM), inactives show top-dose activity change, negative = inhibition, usual class: inhibitors; FMDV antiviral cell-based qHTS; calls by dose curve; tested in HEK293T cells; also: read-out not given here; potency is read from the fitted curve at half-maximal effect; nearly all actives have a fitted effect of over 45% in size
HCMV inh: blocks human cytomegalovirus replication. 4.5% of 410,000 active. activity change, negative = inhibition, % at 57.5 µM. HFF cells, HCMV-luciferase reporter, 72 h; active compounds read low; in the data active = activity change below about -60%; inconclusive = no clear call, values can overlap the other calls; inactive = above about -39%
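After 16 h attachment at 37C, HFF cells received test compound and HCMV-luciferase (1 PFU/cell); reporter luminescence read 72 h later, data normalized against buffer-only and known inhibitor Salinomycin.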
* marks the source's active call; other numbers are inactive results; i = inactive; ? = inconclusive; . = not tested or not shown; [ ] = remark or other dose. % is scaled to controls: 0 for no effect and ±100 for the full control effect.

SMILES | VACV Venus inh | HCV inhibitor | Vaccinia mCherry | FMDV inh | HCMV inh
CC(C)CCn1c(=O)c2sccc2n2c(CCCC(=O)Nc3ccc(C(C)C)cc3)nnc12 | -12% | . | -13% | -16% | -27
Cc1cc(C)c(NC(=O)CCn2c(=O)c3cccn3c3ccccc32)c(C)c1 | -15% | . | -8% | -12% | -16
COc1ccc(O)c(CN2CCCN(c3nc(C)c4cc(C)c(C)cc4n3)CC2)c1 | -8% | . | -1% | 5% | .
COc1ccc(-n2cc(CN[C@H]3CCCCNC3=O)c(-c3cccc(F)c3)n2)cc1 | . | ? | . | -10% | -27
O=C1C=CCC(/C=C/c2ccccc2)O1 (stereo unspecified) | 0.89µM* | -6%[8.37 µM] | ? | ? | ?
CN(CCc1ccccc1)C(=O)c1cccc(NC(=O)Cc2cccc(NC(=O)C3CCCN(S(=O)(=O)c4cccc([N+](=O)[O-])c4)C3)c2)c1 (stereo unspecified) | -19% | 10µM* | ? | ? | -18
CC(C)c1ccc(NC(=O)CN2C=NS(=O)(=O)c3ccccc32)cc1 | -10% | . | -14% | -10% | 7
O=C(CN1C(=O)COc2ccc(S(=O)(=O)Nc3ccccc3)cc21)Nc1cccc(Cl)c1 | -6% | . | -9% | 2% | 6
COc1ccccc1C(=O)NC(=O)Nc1c(C)cc(C)cc1C | . | 13µM* | . | -28% | ?
CC(C)c1ccc(CN2C(=O)C(n3ccc4ccccc43)c3ccccc32)cc1 (stereo unspecified) | . | . | . | . | -12
C/C(=C\c1ccco1)CN1CCOc2ccc(CN3CCC(Oc4cccnc4)CC3)cc2C1 | 5% | . | -1% | -17% | .
CCOc1ccc(-c2n[nH]c(C)c2Oc2ccccc2OC)c(O)c1 | -23% | ? | i | . | 25
CCOC(=O)c1sc(N(Cc2ccccc2)C(=O)COC(=O)c2ccccc2O)nc1C | -12% | 0% | i | 21% | 12
CC(C)(C)c1ccc(C2Sc3ccccc3NC3=C2C(=O)c2ccccc23)cc1 (stereo unspecified) | -5% | . | -8% | ? | -104*
COc1ccc(N2CCN(c3ncnc4c3nc3n4CCCCC3)CC2)cc1 | ? | . | ? | 11µM* | -27
CCOC(=O)c1ccccc1NC(=O)c1ccc(N(C)S(C)(=O)=O)cc1 | 0% | 10µM* | -1% | . | -16
CCCCCCn1c(-c2cccs2)n[nH]c1=S | -13% | 1% | i | 22% | -80*
COc1ccccc1C(=O)N[C@@H]1c2ccccc2C2(CCN(Cc3cnn(C)c3C)CC2)[C@H]1O | -4% | . | -21% | 4% | .
CCCCCCCCN1C(=O)N(Cc2ccc(OC)cc2)S(=O)(=O)c2ccc(F)cc21 | . | . | . | . | -12
CCCCCCOc1ccc(-c2nc3ccc(Br)cc3c(=O)o2)cc1 | -2% | . | 2% | 0% | -1
COc1ccc(-c2cc(C(F)(F)F)n3nc(C(=O)N(C)Cc4ccccc4)cc3n2)cc1OC | -12% | 10µM* | -15% | -8% | -24
COc1ccc(CCNC(=O)Cc2c(C)c3c(cc(C)c4c(C)coc43)oc2=O)cc1OC | -6% | . | -9% | 6% | ?
COc1ccc(Cl)cc1NC(=O)CCn1cnc2ccccc2c1=O | -25% | 11µM* | . | ? | ?
O=C(Nc1ccc(N2CCOCC2)cc1)c1ccc(Cl)c(S(=O)(=O)N2CCCCC2)c1 | . | 2.5µM* | . | ? | -63*
COc1cccc(CC(=O)n2nc(N)c3cc4ccc(OC)cc4nc32)c1 | -23% | -12% | ? | -24% | 55
SMILES | VACV Venus inh | HCV inhibitor | Vaccinia mCherry | FMDV inh | HCMV inh
Oc1cccc2c(NC(=S)Nc3ccc(OC(F)F)cc3)cccc12 | 4% | -15% | ? | ? | -99*
CCc1nc(C)cn1S(=O)(=O)c1cc(C)c(OC)cc1C | -8% | -22% | -24% | -9% | 13
Cc1cccc(C)c1OCCCn1ccnc1 | . | 2% | . | 2% | -18
O=S(=O)(CCSc1nc2ccccc2s1)c1nc2ccccc2s1 | . | ? | . | 8.9µM* | -85*
CC(=NNC(=S)N1CC2CCC(CC2)C1)c1ccccn1 | ? | . | ? | -4% | -100*
CC(=O)[C@]1(O)Cc2c(O)c3c(c(O)c2[C@@H](O[C@H]2C[C@H](N)[C@H](O)[C@H](C)O2)C1)C(=O)c1ccccc1C3=O | 497% | 11µM* | 35% | 0% | .
CC(=O)Nc1ccc(S(=O)(=O)Oc2ccc(C(=S)N3CCC(O)CC3)cc2)cc1 | -15% | ? | -8% | ? | -72*
COc1cc(C(=O)N2CCCC(c3nc(-c4cccs4)no3)C2)cc(OC)c1OC (stereo unspecified) | . | -1% | . | -1% | 6
COc1ccc(CNc2nc(-c3ccccc3OC)nc3ccccc23)c(OC)c1 | -4% | . | -4% | -18% | .

Assay outcomes (PubChem BioAssay)
